Screening results from PubChem.
Most compounds without a hit are left out; they make up all but 8.8% or so of the library.
HT1080NT lethal – kills 2HG-producing HT-1080-NT fibrosarcoma cells. HT-1080-NT fibrosarcoma viability, CellTiter-Glo ATP luminescence, 48 h. Potency, µM (top dose mostly 46.1 µM), actives largely listed as cytotoxic. 1.6% of 360,000 active;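 further: NT is the 2HG producing partner of a matched IDH1 knockdown line; nearly all actives have a fitted effect of over 55% in size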
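Luminescent CellTiter-Glo readout after 48 hours of compound exposure at 37 degrees C defined viability of HT-1080-NT cells. Activity was normalized to DMSO wells and cell-free media wells; concentration-response curves were fitted and assigned curve classes.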
KB-3-1 tox – kills parental KB-3-1 adenocarcinoma cells; KB-3-1 viability, CellTiter-Glo ATP luminescence, 72 h; Potency, µM (highest dose often 46.1 µM), usual class: cytotoxic; 1.4% of 400,000 active; AID 1347075; further: nearly all actives have a fitted effect of over 60% in size
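Parental KB-3-1 adenocarcinoma cells in phenol-red-free DMEM with 10% FBS were pin-treated with compounds at several concentrations, incubated 72 h at 37 °C, and viability read by CellTiter-Glo luminescence; concentration-effect curves were fitted after normalization.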
IL-1B inflam inh – blocks inflammasome-driven IL-1 beta release; activity change, % at 57.5 µM; 4.7% of 360,000 active; THP-1 LPS/ATP IL-1B secretion, AlphaLISA, 16 h; active compounds read low; in the data active means activity change below about -50%; inconclusive means mostly about -30% to -49%
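THP-1 cells pretreated 1 hr with compounds (up to 57.5 uM final), then stimulated with LPS (250 ng/mL final) plus ATP (1.25 mM final); secreted IL-1B measured by AlphaLISA after 16 hr, decreased signal indicating inhibition.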
KB-V1 MDR tox – kills drug-selected multidrug resistant KB-V1 cells; KB-V1 MDR cells viability, CellTiter-Glo, 72 h; 3.4% of 400,000 active; Potency, µM (doses to about 46.1 µM), usual class: cytotoxic; further: nearly all actives have a fitted effect of over 60% in size
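Cytotoxicity toward P-gp-expressing KB-V1 cells was determined as loss of CellTiter-Glo luminescence after 72 h at 37 degrees C. Compounds were tested in quantitative HTS format across a concentration range, with curves fitted to normalized data.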
HT1080 IDH1KD tx – kills HT-1080 cells with IDH1 knockdown; HT-1080 IDH1 knockdown viability, ATP luminescence, 48 h; Potency, µM (top dose mostly 46.1 µM), hits mostly cytotoxic; 2% of 360,000 active
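Viability of IDH1-knockdown HT-1080 fibrosarcoma cells was assessed by CellTiter-Glo after 48 h at 37 °C with titrated compound; concentration-effect curves were classified by fit quality and response size.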
Of the large screens only hits and unclear results are named; the others gave an inactive call. Unless noted, the call rests on the fitted dose curve; in most records, active means well fitted curve in the direction sought with a large enough effect; inconclusive means small, poorly fitted or top-dose-only effect, or another doubt; inactive means no such curve, though single readings can be large; an effect the other way counts as inactive or inconclusive.

CCCOC(=O)C1=C(C)NC2=C(C(=O)CCC2)C1c1cccc(OC)c1OC (stereo not given)	none
Cc1ccc(Cl)cc1NC(c1ccc(F)cc1)c1nnc(-c2ccccc2)o1 (stereo not given)	KB-3-1 tox inconclusive (no result: HT1080NT lethal, IL-1B inflam inh, HT1080 IDH1KD tx)
Cc1onc(-c2c(Cl)cccc2Cl)c1-c1nnc(-c2ccc(Cl)cc2)o1	KB-3-1 tox inconclusive, KB-V1 MDR tox inconclusive
COc1ccc2cc3cc(C(=O)NCCN4CCN(Cc5ccccc5)CC4)oc3nc2c1	IL-1B inflam inh -67
Cc1nn(-c2ccccc2)c(C)c1C(=O)OC(C)C(=O)NC1CCCCC1 (stereo not given)	HT1080NT lethal 21µM, IL-1B inflam inh inconclusive
O=C(CN1CC(=O)Nc2ccccc21)NCCc1ccc(Cl)cc1Cl	IL-1B inflam inh -102
